The values that follow come from PubChem BioAssay (NCI).

This is part of a sample that, as a whole, favours compounds with a hit. Of some 83,000 tested, about 20% had one in any assay.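 Single-concentration screen, 48 h exposure, 96-well plates. Endpoint: percent growth. Below 10 = active.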 A number with no mark means an inactive call. Activity calls are given as the source filed them.

Some test systems named below: NCI-H23 lung; NCI-H226 lung; NCI-H322M lung; HOP-62 NSCLC; NCI-H460 lung; HOP-92 NSCLC; NCI-H522 lung; A549/ATCC NSCLC; 786-0 renal; COLO 205 colon.
Assay in all cases: NCI-60 one-dose screen, 48 h (100 = growth as untreated, 0 = no growth, -100 = all killed)
Holding throughout (conditions): 10 µM unless noted

Regarding `Cc1nc(Cl)c2c(n1)N(C)c1ccc(Cl)cc1C(C)C2` (stereo not given), the growth in the experiment on NCI-H23 lung was 92.5%; in the experiment on NCI-H226 lung it was 87.7%; in the experiment with NCI-H322M lung, 97.1%; with HOP-62 NSCLC it was 90.4%; with NCI-H460 lung it was 92.3%; in the experiment on HOP-92 NSCLC, 66%. Further, the growth with NCI-H522 lung is 77.8%; in the experiment on A549/ATCC NSCLC, 84.6%; in the experiment with 786-0 renal it was 90%; in the experiment with COLO 205 colon it was 97.3%.

In the case of `O=C(Nc1cccc2cccnc12)c1cc(C(=O)c2ccc(Cl)cc2)n2ccc(-c3ccncc3)cc12`, the growth with NCI-H23 lung is 102%; with NCI-H226 lung, 91%; in the experiment with NCI-H322M lung it was 95.7%; in the experiment on HOP-62 NSCLC it was 88.3%; with NCI-H460 lung it was 98%; in the experiment with HOP-92 NSCLC, 83.9%. Moreover, the growth with NCI-H522 lung is 88.8%; in the experiment with A549/ATCC NSCLC, 99.1%; in the experiment with 786-0 renal, 103%; in the experiment on COLO 205 colon, 111%.

With `O=C(CCCCCCSc1nc(-c2ccc(Cl)cc2)cc(-c2ccc(Cl)cc2)n1)NO`, the growth is 24.2% with NCI-H23 lung; 26.7% with NCI-H226 lung; 38.4% in the experiment with NCI-H322M lung; 15.9% in the experiment with HOP-62 NSCLC; 14.9% with NCI-H460 lung; 44.8% with HOP-92 NSCLC. Further, the growth was 17.1% with NCI-H522 lung, 7.16% (active) in the experiment on A549/ATCC NSCLC, 30.8% with 786-0 renal and 48.4% in the experiment with COLO 205 colon.

With `CCN(CC)c1cc(N)c(Cc2c(N)cc(N(CC)CC)cc2Cl)c(Cl)c1`, the growth is 11.1% in the experiment with NCI-H23 lung; 45.6% in the experiment with NCI-H226 lung; 96.9% with NCI-H322M lung; 51.8% in the experiment on HOP-62 NSCLC; 35% in the experiment with NCI-H460 lung; 26.1% in the experiment on HOP-92 NSCLC. Moreover, the growth in the experiment on NCI-H522 lung is -3.79% (active); in the experiment on A549/ATCC NSCLC it was 47%; in the experiment with 786-0 renal, 74.3%; with COLO 205 colon it was 21.4%.

As to `Clc1ccc(/C=N/Nc2nc3ccccc3s2)c(Cl)c1`, the growth is 90.4% in the experiment on NCI-H23 lung; 100% in the experiment with NCI-H226 lung; 93.4% in the experiment with NCI-H322M lung; 87.9% in the experiment with HOP-62 NSCLC; 41.8% with NCI-H460 lung; 44.6% with HOP-92 NSCLC. Besides, the growth is 97.2% with NCI-H522 lung, 73.7% in the experiment on A549/ATCC NSCLC, 90.7% in the experiment with 786-0 renal and 88.4% with COLO 205 colon.

As to `NC(=O)c1c(NC(=O)COC(=O)Cc2ccccc2F)sc2c1CCC2`, the growth in the experiment with NCI-H23 lung was 99.2%; with NCI-H226 lung it was 94.4%; in the experiment with NCI-H322M lung, 126%; with HOP-62 NSCLC, 115%; with NCI-H460 lung, 100%; with HOP-92 NSCLC, 89.3%. The growth is 85.5% in the experiment on NCI-H522 lung, 103% with A549/ATCC NSCLC, 97.6% in the experiment on 786-0 renal and 101% in the experiment with COLO 205 colon.

With `CC1Cc2ccc(OCCN(C)C)cc2C1=O` (stereo not given), the growth was 103% in the experiment on NCI-H23 lung; 99% with NCI-H226 lung; 97.8% in the experiment on NCI-H322M lung; 96.4% in the experiment with HOP-62 NSCLC; 105% in the experiment with NCI-H460 lung; 82.1% in the experiment with HOP-92 NSCLC. The growth with NCI-H522 lung was 106%; in the experiment with A549/ATCC NSCLC it was 88.9%; in the experiment with 786-0 renal, 101%; in the experiment on COLO 205 colon it was 105%.

As to `COc1cc(-c2nc(SCCC(C)C)nc(Nc3ccc(S(N)(=O)=O)cc3)c2C#N)cc(OC)c1OC`, the growth is 51.2% in the experiment on NCI-H23 lung; 44% in the experiment on NCI-H226 lung; 72.7% in the experiment on NCI-H322M lung; 33.5% in the experiment on HOP-62 NSCLC; 19.7% in the experiment on NCI-H460 lung; 2.39% (active) with HOP-92 NSCLC. Besides, the growth with NCI-H522 lung was 45%; with A549/ATCC NSCLC it was 26.4%; with 786-0 renal, 31.4%; in the experiment with COLO 205 colon, 29.8%.

Consider `CCCc1cc2cc(-n3nc(C)c4c3CC(C)(C)CC4=O)cc(NC3CCSCC3)c2c(=O)[nH]1`, for which the growth with NCI-H23 lung was 36.8%; in the experiment with NCI-H226 lung, 90.2%; with NCI-H322M lung it was 63.4%; in the experiment on HOP-62 NSCLC it was 45.9%; in the experiment on NCI-H460 lung, 66.5%; in the experiment with HOP-92 NSCLC, 93.2%. The growth in the experiment with NCI-H522 lung was 47.7%; in the experiment with A549/ATCC NSCLC, 49.1%; in the experiment on 786-0 renal, 66.8%; in the experiment on COLO 205 colon, 41.9%.

For the molecule `COc1ccc(C(=O)/C=C/c2ccccn2)c(O)c1`, the growth was 85.4% in the experiment on NCI-H23 lung; 98% with NCI-H226 lung; 95.3% in the experiment on NCI-H322M lung; 87.5% with HOP-62 NSCLC; 89.7% in the experiment with NCI-H460 lung; 78.6% in the experiment with HOP-92 NSCLC. The growth in the experiment on NCI-H522 lung was 69.4%; in the experiment on A549/ATCC NSCLC, 94%; with 786-0 renal, 79.6%; in the experiment with COLO 205 colon, 103%.

For the molecule `COc1ccc(-c2c(C)nn3c(NCCN4CCOCC4)cc(C)nc23)cc1OC`, the growth in the experiment with NCI-H23 lung is 102%; with NCI-H226 lung, 94.2%; in the experiment with NCI-H322M lung, 102%; with HOP-62 NSCLC, 95%; with NCI-H460 lung it was 103%; in the experiment on HOP-92 NSCLC it was 108%. For the same molecule, the growth in the experiment with NCI-H522 lung is 106%; in the experiment with A549/ATCC NSCLC, 96.6%; in the experiment on 786-0 renal, 94.7%; in the experiment on COLO 205 colon, 111%.

On to `CCn1cc(-c2[nH]c(=S)ncc2-c2ccc(Cl)cc2)c(-c2ccc(Br)cc2)n1`, for which the growth is 85.8% in the experiment on NCI-H23 lung; 94% with NCI-H226 lung; 96.5% in the experiment on NCI-H322M lung; 61.6% in the experiment on HOP-62 NSCLC; 58.5% with NCI-H460 lung; 104% in the experiment with HOP-92 NSCLC. The growth in the experiment with NCI-H522 lung was 58.5%; in the experiment with A549/ATCC NSCLC, 72.2%; with 786-0 renal, 101%; with COLO 205 colon it was 94%.

For the molecule `COC(=O)c1cc2c(=O)[nH]cc3c2c(n1)CCC3`, the growth in the experiment on NCI-H23 lung is 106%; in the experiment on NCI-H226 lung, 112%; with NCI-H322M lung it was 108%; in the experiment with HOP-62 NSCLC, 97.4%; in the experiment with NCI-H460 lung, 101%; in the experiment with HOP-92 NSCLC, 76.8%. In addition, the growth with NCI-H522 lung is 102%; in the experiment with A549/ATCC NSCLC, 101%; in the experiment on 786-0 renal it was 101%; in the experiment on COLO 205 colon, 106%.
